BaF3 tox = parental Ba/F3 cell viability inhibition, counter-screen for JAK2V617F inhibitor project, murine pro-B, CellTiter-Glo luminescence | CellTiter-Glo ATP luminescence | inhibition, % at 5.6 µM | actives 1.1% (n = 220,000) | AID 1486, 2009;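 active = inhibition above a per-campaign cutoff, the mean inhibition of all tested compounds plus 3 SD, cut at about 27% in these data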;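 note: 0% = DMSO wells and 100% = JAK Inhibitor I control wells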
IEC-6 cytotox = cytotoxicity in IEC-6 intestinal epithelial cells, primary screen, cytotoxicity control for KLF5 inhibitor project, cell-based, luminescence; AID 1825, 2009; actives 0.78% (n = 290,000); IEC-6 cytotoxicity, luminescence viability; inhibition, % at 5 µM; in the data active = inhibition above about 22%;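 note: 0% = plate median of test compound wells and 100% = cytotoxic reference compound wells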
Ba/F3 V617F tox = reduced viability of JAK2V617F-dependent Ba/F3 cells, primary screen, JAK2V617F inhibitor project, cell-based, Ba/F3 EpoR-JAK2V617F, luminescence. ATP luminescence. inhibition, % at 5.6 µM. actives 1.1% (n = 220,000). AID 1446, 2008;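 active = inhibition above the campaign mean plus 3 SD over all tested compounds, cut at about 24% in these data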;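 note: cytokine-independent growth of Ba/F3 cells driven by EpoR plus mutant JAK2; 0% = DMSO-treated cells and 100% = JAK inhibitor I control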
APP 5UTR inh = inhibitors of APP translation via 5'UTR reporter, primary screen, APP 5'UTR luciferase, SH-SY5Y cells; SH-SY5Y APP 5'UTR-luciferase reporter, luminescence; inhibition, % at 2 µM; actives 0.82% (n = 190,000);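 active = inhibition above a set limit, derived from the sample mean plus 3 SD, cut at about 45% in these data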
aSyn UTR inh = MLPCN primary screen, SNCA 5' untranslated region | inhibition, % (tested at 7.5 µM) | alpha-synuclein 5'UTR reporter, inhibitor activity | AID 1813, 2009 | actives 0.82% (n = 300,000); in the data active = inhibition above about 60%;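 note: H4 neuroglioblastoma cells stably carrying SNCA 5'UTR luciferase fusion; 0% = DMSO wells and 100% = positive control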
KLF5 inh = KLF5 expression inhibitors, primary screen, DLD-1 cells, luminescence | DLD-1 KLF5 promoter-luciferase reporter | inhibition, % at 5 µM | actives 0.23% (n = 290,000) | AID 1700, 2009;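 active = inhibition above a per-plate limit of that plate's mean compound inhibition plus 3 SD, cut at about 60% in these data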;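 note: 0% = DMSO wells and 100% = LY294002 at 200 µM; higher means less KLF5 promoter-driven luciferase light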
Active calls of the source: *; . = no result given. Shown are actives, neighbours in structure and some others; about 2.2% of the full set was active somewhere.

SMILES	BaF3 tox	IEC-6 cytotox	Ba/F3 V617F tox	APP 5UTR inh	aSyn UTR inh	KLF5 inh
COc1ccc(CCNC(=O)c2c(C)nn(-c3ccccc3)c2Cl)cc1OC	.	2	.	.	28	-42
CNC(=O)c1ccc(S(=O)(=O)c2ccc(Cl)cc2)c(NC(C)=O)c1	.	-1	.	.	-19	-7
COc1ccc(OC)c(Nc2ncnc3ccc(Br)cc23)c1	.	5	.	.	18	14
O=C(NC1CCCc2c1cnn2-c1ccc(F)cc1F)c1ccccc1N1CCOCC1 (configuration not stated)	.	4	.	.	-14	-18
Cc1cc(C)cc(NC(=S)N=Nc2c(O)n(C)c3ccc(S(=O)(=O)N4CCOCC4)cc23)c1	-2	4	0	38	63*	-11
O=C(O)c1ccc(Nc2cc(Cl)c3nonc3c2[N+](=O)[O-])cc1	0	2	-6	-2	-37	-15
Fc1ccc(-n2cc(-c3ccccc3)c3c(N4CCOCC4)ncnc32)cc1	6	4	1	12	2	6
CCCN1CCN(CCCNC(=O)c2ccc3nc(N4CCCCC4)sc3c2)CC1	.	0	.	.	-214	-138
COc1ccc(OCc2n(CC(=O)OC3CC(C)CCC3C(C)C)c3ccccc3[n+]2C)cc1 (configuration not stated)	100*	12	99*	.	30	-6
CCc1nc(SCc2ccc(OCC(C)C)cc2)n[nH]1	.	6	.	.	-102	-76
CC1=C(Sc2nc3ccccc3[nH]2)C(=O)NC(C)(C)C1	-1	-5	-2	48*	-19	4
COCc1c(C(=O)N/N=C/c2ccc(C)o2)nnn1-c1nonc1N	.	0	.	.	4	-20
COc1cccc(OCC(=O)N2CCCc3ccccc32)c1	.	-6	.	.	-22	-41
Cc1[nH]n(-c2nc(-c3ccc(Cl)cc3)cs2)c(=O)c1N=Nc1ccc(O)cc1	6	-2	2	54*	-118	3
CN1CCc2c(sc3c2C(=O)NC(c2ccco2)N3)C1 (configuration not stated)	30*	8	-2	15	-18	-8
C(=N\Nc1nc2ccccc2s1)/c1ccccn1	7	8	14	.	101*	49
C=CCOc1ccc(C2N3CC4(C)CN2CC(CCC)(C3)C4=O)cc1 (configuration not stated)	1	-5	4	0	.	7
CC(C)(C)NC(=O)/C(=C/c1ccco1)c1ccccc1	5	2	1	-13	5	-17
Cc1ccc(C)c(S(=O)(=O)N2CCN(Cc3ccc(O)c4ncccc34)CC2)c1	1	-1	21	56*	74*	26
CC(C)c1ccccc1OCCCCCN1CCOCC1	.	.	.	.	6	.
CSc1nc(-c2ccccc2)nc(NC(=O)C(C)C)c1C(C)=O	3	2	-4	54*	9	-35
COc1ccc(Cc2nnc(SCC(=O)Nc3ccccc3C)n(N)c2=O)cc1	.	.	.	.	8	.
CCOc1ccc2ccccc2c1C(=O)N1CCN(c2ccccc2)CC1	42*	25*	46*	9	7	35
COC(=O)c1ccc(C)c(NS(=O)(=O)c2ccc(C)c([N+](=O)[O-])c2)c1	1	-1	1	-15	3	-10
Cc1sc2ncnc(N/N=C/c3ccccc3O)c2c1C	2	8	-6	77*	106*	17
SMILES	BaF3 tox	IEC-6 cytotox	Ba/F3 V617F tox	APP 5UTR inh	aSyn UTR inh	KLF5 inh
Cc1ccc(CSc2nc3ccccc3cc2C=O)cc1	3	-2	2	94*	93*	7
CC(C)N(Cc1cc2ccccc2[nH]c1=O)C(=O)C1CCCCC1	28*	2	-2	-26	12	-13
CCNC(=O)CC1SC(=Nc2ccc(C)c([N+](=O)[O-])c2)N(C)C1=O (configuration not stated)	.	.	.	.	3	.
ON/C=N/C(=S)Nc1ncc(C(F)(F)F)cc1Cl	62*	3	56*	2	15	-64
CCC(C)[C@H](NC(=O)C1CC(=O)N(c2ccc3c(c2)OCO3)C1)C(=O)NC1CCCCC1 (some centres not stated)	.	2	.	.	20	-12
O=C(CCc1nnc(-c2ccc(-c3ccccc3)cc2)o1)NCCc1ccccn1	5	2	-2	44	90*	-37
CCN(C(=O)CC(C)C)c1nnc(Cn2nnc3ccccc32)s1	11	-4	-3	4	17	-17
CC(C)(C)C(=O)NC(=S)NNC(=O)c1sc2ccccc2c1Cl	4	6	2	27	89*	-5
Cc1ccc(-n2ncc3c(SCc4ccccn4)ncnc32)c(C)c1	35*	1	12	-2	-35	30
COc1ccc(OCc2cccc(C(=O)O)c2)cc1	.	.	.	.	128*	.
COc1ccc(-c2nsc3c(N4CCCCC4)ncnc23)cc1	1	2	-4	-98	85*	-24
CNC(=O)C(Sc1ccccc1)c1ccccc1 (configuration not stated)	3	0	2	49*	-13	-9
COC(=O)CCCNC(=O)CCc1nnc(-c2ccc(-c3ccccc3)cc2)o1	.	-3	.	.	77*	-55
CCCCNC(=O)c1sc2nc(C)cc(COC)c2c1-n1cccc1	5	-3	0	-8	-13	-12
C/C(=N\NC(=S)Nc1ccc(F)cc1)C1CC1	92*	-1	8	20	-30	-44
Cc1ccc(N2C(=O)C3C4C=CC(CC4)C3C2=O)cc1[N+](=O)[O-] (configuration not stated)	.	3	.	.	-5	-55
Cc1cccc(OCC(O)CN2CC3(C)CC2CC(C)(C)C3)c1 (configuration not stated)	4	-4	-2	49*	20	-21
COc1ccc(S(=O)(=O)Nc2c(NC3CCCCC3)c3ccccc3oc2=O)cc1OC	.	-1	.	.	-17	-62
Cn1cc(C(=O)NS(=O)(=O)Nc2ccc(Br)cn2)c2ccccc21	.	0	.	.	-23	-40
CC(=O)Nc1cccc(Oc2ncnc3scc(-c4ccc(C(C)C)cc4)c23)c1	5	26*	1	2	48	-49
O=C(CSc1cccc2cccnc12)Nc1cc(C(=O)O)cc(C(=O)O)c1	.	5	.	.	-8	-1

Assay outcomes: PubChem BioAssay, several laboratories
